# Measurements from the supplement of paper PMC6555819.
# Key:
# Assay in all cases: PBM binding z-score (relative to random genomic background probes); higher = stronger binding; sequences stand for … in GC…GCGATTGACAGCGTAGAATGAAGG
# [1] = tested on: PPARg:RXRa DBDmut IVT, anti-RXR (DBD mutation: RXRa K156A/R161A, NR concentration 270 nM, RXRa partner concentration 90 nM)
# In short: (§1)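 Custom Agilent 4×180K protein-binding microarrays carried double-stranded probes, each with a 34-nt variable region. These regions held direct-repeat seeds, single-nucleotide variants, half-site ablations and random human genomic background sequences. Ligand-free nuclear receptor dimers were incubated on the arrays for 1 h, antibodies against each partner (one per run) detected binding, and scanned fluorescence was regression-normalized. Binding z-scores take the random background probes as reference.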
# [2] = tested on: PPARg:RXRa IVT, anti-PPARg (NR concentration 270 nM, RXRa partner concentration 90 nM)
# In short: as §1
# [3] = tested on: PPARg DBDmut:RXRa IVT, anti-PPARg (DBD mutation: PPARg1 K132A/R137A, NR concentration 270 nM, RXRa partner concentration 90 nM)
# In short: as §1
# [4] = tested on: PPARg DBDmut IVT, anti-PPARg (DBD mutation: PPARg1 K132A/R137A, NR concentration 270 nM)
# In short: as §1
# [5] = tested on: PPARg homodimer (NR concentration 180 nM)
# In short: as §1
# [6] = tested on: PXR:RXRa (NR concentration 270 nM, RXRa partner concentration 90 nM)
# In short: as §1
# [7] = tested on: PXR homodimer (NR concentration 270 nM)
# In short: as §1
# [8] = tested on: RARa:RXR (NR concentration 270 nM, RXRa partner concentration 90 nM)
# In short: as §1
# [9] = tested on: RARa homodimer (NR concentration 270 nM)
# In short: as §1
# [10] = tested on: RARb:RXRa (NR concentration 270 nM, RXRa partner concentration 90 nM)
# In short: as §1
Sequence,PBM binding z-score [1],PBM binding z-score [2],PBM binding z-score [3],PBM binding z-score [4],PBM binding z-score [5],PBM binding z-score [6],PBM binding z-score [7],PBM binding z-score [8],PBM binding z-score [9],PBM binding z-score [10]
TCTAGTTGGTCACGGAGGTCGCACACGACGGGTA,2.12,2.88,0.487,0.825,1.19,1.79,-0.0843,1.63,0.349,2.47
TAGCCTAAGTCATTCAGGGGCCAGTATAGAAAGC,-0.155,-0.0585,0.0399,0.2,0.00647,0.14,-0.297,0.276,-0.483,0.478
AGAATGAGGTAACCAAAGATCAGGGAAACGCTTG,3.05,2.17,1.22,1.42,-0.124,0.0437,-0.0264,0.577,0.155,0.403
AGAATGAGGTTATACGTAGATCAGGGTAGAAAGT,4.24,2.33,1.07,0.356,1.01,1.35,0.929,1.86,0.591,1.59
CGAACTAGGTCACAACAGGACAGTGAAGGATGAT,8.41,8.69,2.32,1.05,1.54,1.85,0.241,1.87,0.573,3.79
CCTACTGGGGCAAGGTCATTGATCAGTCAAAGCA,4.91,5.97,1.59,0.39,4.67,3.88,1.04,4.17,0.391,3.5
CGTCCAAGGTCAGAGACGTCAGTGAATGCCGAGT,2.2,1.74,-0.306,-0.0249,1.43,2.14,0.599,2.75,0.197,4.37
TTACCAAGGTGAAAGGTCGCTGATGCACGCCTTG,2.44,5.19,0.53,0.614,1.28,3.66,-0.522,5.46,0.386,3.12
TCAGACAGGTGAAGGAAACTCAGGTACGCAGTCG,2.96,0.598,0.181,-0.163,0.667,0.502,0.224,0.564,0.502,0.976
GCTGCTAGGTCAACTGATGGTCAGGTAAAGCTCG,4.69,4.23,-0.376,-0.724,2.17,1.83,-0.677,3.15,0.327,4.45
ACTATTAGTTGACTTAGGGCAGCCGATACGACGC,0.0635,0.0175,1.35,0.429,-0.15,-0.251,-0.115,-0.045,0.705,0.758
TAGCCTAGGTCATTCTGGGGCCAGTATAGAAAGC,1.71,2.77,0.208,0.242,0.886,2.29,-0.248,2.76,-0.372,3.67
GGGACTGGGGCATCAGCAGGTTACCATAACTTAA,4.49,5.48,0.985,1.98,1.51,1.12,0.678,1.2,0.663,1.33
TATACAGGGTCAAAGGCCAGATTACGAATGTCGA,2.17,4.84,2.19,3.09,2.87,4.54,0.853,6.01,1.67,4.43
GGAACGAGGGCCAGTTGATAGCAGAGTTTGATGG,0.134,-0.54,-0.953,-0.88,-0.513,-0.515,-0.158,-0.522,-1.03,0.217
AATACAGGGTCATCGTTGGCCAGAGTACGCACAG,2.72,4.4,1.78,2.43,2.34,4.57,0.72,5.31,1.34,4.37
CTCGAAAGGTCGTGCCCAGGTGAGTATACCAAAC,0.771,1.91,0.249,0.285,2.38,3.17,0.0798,4.63,0.0863,3.91
GTACCAATGTGAATAGGTCGTTGATGAGTAGGCG,-0.469,-0.105,-0.359,0.0422,0.0773,-0.176,-0.211,0.0838,0.262,0.00696
AGTCAAAGTTCAGGACGAGGCAACGTAAAGCACG,-0.129,1.26,0.256,0.437,1.12,1.94,0.989,1.89,0.997,4.37
CCTACTGGACCAAAGGTCATTGATTCCAATGCTC,3.51,5.62,0.797,0.872,3.81,5.47,3.17,5.95,2.78,4.48
ACAGACAGGTGAGTGACGGTAACTCAGCTGGACG,0.522,0.563,0.246,0.557,-0.526,-0.527,-0.705,-0.525,-0.487,0.377
ATATGTAGGTTAGGTGGGGTCATTCAGACTAGGC,6.72,5.87,2.01,3.16,2.99,6.47,4.9,6.09,1.79,2.98

Sequence,PBM binding z-score [1],PBM binding z-score [2],PBM binding z-score [3],PBM binding z-score [4],PBM binding z-score [5],PBM binding z-score [6],PBM binding z-score [7],PBM binding z-score [8],PBM binding z-score [9],PBM binding z-score [10]
TAGCCTAGGTCATTCAGGGACCAGTATAGAAAGC,0.873,2.72,0.102,-0.132,0.904,1.67,-0.229,2.18,-0.017,3.57
GCTTCTAGGTCAACTGATGGTCAGCTAAAGCTCG,7.69,7.25,0.0953,0.797,2.01,1.97,-0.405,3.16,0.124,4.42
TCTATTAGTTGATTAGGGCAACAGAAACAGCGGA,2.04,1.59,1.69,1.06,1.02,0.573,0.374,0.636,1.08,0.82
CCTCGGGGGACAACAGGAGGTCAGAGCTGCCAGA,0.622,1.99,0.461,0.197,1.34,2.74,0.253,2.8,0.259,3.16
AGAAAGAGGTTAAGATCAGGGAAACAGAATACAT,1.12,1.52,1.97,0.819,1.02,1.37,0.655,1.89,0.728,2.4
CCTATTAGTTGACCATAAGGGCTACCGAAGCTCG,0.457,0.104,0.267,0.311,1.99,0.0462,0.632,0.373,1.97,0.623
ATATGTAGGTTACATCAGGGTCATTCAGGCTATG,7.19,7.69,2.46,2.26,2.46,4.24,2.65,4.06,1.01,2.77
CCTACTGGGCCAAGGTCATTGAACAGTCAAAGCA,3.68,4.69,-0.3,-0.825,1.5,3.32,0.99,3.5,-0.309,3.5
ATCTCGAGGTAAAAGTTCAGTGAATCCCGAGGAT,-0.0537,2.11,0.38,0.58,0.813,2.53,0.878,2.6,-0.00487,2.54
CCTAGTTGGTCAGGAGGTCAAACACCGGATATGA,1.54,3.02,0.223,0.259,3.46,4.59,2.21,5.06,2.09,3.76
ACTAGCAGGCCAAGGTTGGGTCACTCAAACAAAG,0.282,0.868,-0.95,-1.46,0.597,0.524,-0.493,1.24,-0.93,1.69
TGTTGTAGATCAGCAGGTTAAGAAAGCTGGCCAA,-1.12,-0.254,-0.00533,-1.02,-0.701,-0.454,-0.604,-0.71,-0.587,-0.157
TGTCAAAGTTCAAAGGTAACGTAAGTATCCACAC,0.64,4.66,1.24,1.15,2.16,5.77,3.43,6.45,0.967,5.11
CGTCCAAGGTCATAGGAGGTCAGTAAAGACAGAT,3.22,4.57,1,1.13,5.13,6.88,4.18,6.22,2.02,5.38
TAGCCTAGGTCATTGGGCCTGTATAGTACGCATC,2.39,3.03,-0.124,-0.181,1.46,1.65,-0.0817,2.37,-0.457,3.55
TCATATAGGTAAACCGGTGAAAGTCCGTAAGTTA,4.14,3.35,0.791,0.416,0.766,0.768,0.578,0.953,0.584,0.426
ACTTTTAGTTGAGACGAGGGCAACCGATAGGTTG,0.771,0.663,1.4,1.16,0.208,1.33,0.341,1.59,0.167,1.24
CATGCAGGGTCAGCTAGGCCAGAGTAGGGACGGC,0.734,1.98,0.517,-0.095,0.728,2.2,-0.234,3.27,-0.247,4.14
GCTAGCAGGCCATTTGGGTCACTCAATGACGGGC,1.95,2.3,-1.31,-1.12,-0.589,0.628,0.0652,0.69,-0.931,1.63
ATATGTAGGTTACATCCGGGTCATTAAGGCTATG,7.73,7.28,1.96,2.14,1.78,3.52,4.13,3.18,0.456,2.36
ATATGTAGGTTAGCTGGGGTCATCCAGACTAGGC,6.84,6.06,1.71,0.818,2.58,6.14,1.99,5.79,1.43,3.34
TCTAGTTGGTCACGGAGGTCACACAGGACGGGTA,2.41,4.28,0.872,-0.126,3.68,4.78,3.02,4.72,1.58,3.98
